This excerpt belongs to a sample that is enriched for the strongest signals.
Tests used:
Test in all cases: glycan array binding signal (z-score within array); higher = stronger binding
Details in all cases: glycan notation: IUPAC condensed, linker removed
Fuc(a1-2)Gal(b1-4)Glc6S = biological target: Fuc(a1-2)Gal(b1-4)Glc6S
Procedure, shortened: (§1)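 Columns mapping to the same glycan were averaged after glycan names were converted to IUPAC-condensed notation. The data come from 3228 arrays in the Consortium for Functional Glycomics database, limited to those with an available protein sequence. Binding is reported as a within-array Z-score averaged across arrays of one protein sequence and across linkers.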

[1] = biological target: Fuc(a1-2)[Gal(a1-3)]Gal(b1-4)GlcNAc
Procedure, shortened: as §1

[2] = biological target: Fuc(a1-2)[Gal(a1-3)]Gal(b1-4)GlcNAc(b1-3)[Fuc(a1-2)[Gal(a1-3)]Gal(b1-4)GlcNAc(b1-6)]GalNAc
Procedure, shortened: as §1

[3] = biological target: Fuc(a1-2)[Gal(a1-3)]Gal(b1-4)[Fuc(a1-3)]GlcNAc(b1-3)GalNAc
Procedure, shortened: as §1

[4] = biological target: Fuc(a1-3)[Gal(b1-4)]GlcNAc(b1-4)Gal(b1-4)[Fuc(a1-3)]GlcNAc
Procedure, shortened: as §1

[5] = biological target: Gal(a1-3)Gal(b1-4)GlcNAc(b1-2)Man(a1-3)[Gal(a1-3)Gal(b1-4)GlcNAc(b1-2)Man(a1-6)]Man(b1-4)GlcNAc(b1-4)GlcNAc
Procedure, shortened: as §1

[6] = biological target: Gal(a1-3)Gal(b1-4)GlcNAc(b1-6)GalNAc
Procedure, shortened: as §1

[7] = biological target: Gal(a1-3)Gal(b1-4)[Fuc(a1-3)]GlcNAc(b1-2)Man(a1-3)[Gal(a1-3)Gal(b1-4)[Fuc(a1-3)]GlcNAc(b1-2)Man(a1-6)]Man(b1-4)GlcNAc(b1-4)GlcNAc
Procedure, shortened: as §1

[8] = biological target: Gal(b1-3)[Neu5Ac(a2-6)]GlcNAc(b1-4)Gal(b1-4)Glc
Procedure, shortened: as §1

[9] = biological target: Gal(b1-4)GalNAc(a1-3)[Fuc(a1-2)]Gal(b1-4)GlcNAc
Procedure, shortened: as §1

Gal(b1-4)GlcNAc = biological target: Gal(b1-4)GlcNAc
Procedure, shortened: as §1

Gal(b1-4)GlcNAc(b1-2)Man = biological target: Gal(b1-4)GlcNAc(b1-2)Man
Procedure, shortened: as §1

[10] = biological target: Gal(b1-4)GlcNAc(b1-2)Man(a1-6)[Man(a1-3)]Man(b1-4)GlcNAc(b1-4)GlcNAc
Procedure, shortened: as §1

[11] = biological target: Gal(b1-4)GlcNAc(b1-2)[Gal(b1-4)GlcNAc(b1-4)]Man(a1-3)[Gal(b1-4)GlcNAc(b1-2)[Gal(b1-4)GlcNAc(b1-6)]Man(a1-6)]Man(b1-4)GlcNAc(b1-4)GlcNAc
Procedure, shortened: as §1

[12] = biological target: Gal(b1-4)GlcNAc(b1-3)Gal(b1-4)Glc
Procedure, shortened: as §1

[13] = biological target: Gal(b1-4)GlcNAc(b1-3)Gal(b1-4)GlcNAc(b1-2)[Gal(b1-4)GlcNAc(b1-3)Gal(b1-4)GlcNAc(b1-6)]Man(a1-6)[Gal(b1-4)GlcNAc(b1-3)Gal(b1-4)GlcNAc(b1-2)Man(a1-3)]Man(b1-4)GlcNAc(b1-4)GlcNAc
Procedure, shortened: as §1

[14] = biological target: Gal(b1-4)GlcNAc(b1-3)Gal(b1-4)GlcNAc(b1-3)Gal(b1-4)GlcNAc
Procedure, shortened: as §1

[15] = biological target: Gal(b1-4)GlcNAc(b1-3)Gal(b1-4)GlcNAc(b1-3)Gal(b1-4)GlcNAc(b1-2)[Gal(b1-4)GlcNAc(b1-3)Gal(b1-4)GlcNAc(b1-3)Gal(b1-4)GlcNAc(b1-6)]Man(a1-6)[Gal(b1-4)GlcNAc(b1-3)Gal(b1-4)GlcNAc(b1-3)Gal(b1-4)GlcNAc(b1-2)Man(a1-3)]Man(b1-4)GlcNAc(b1-4)[Fuc(a1-6)]GlcNAc
Procedure, shortened: as §1

[16] = biological target: Gal(b1-4)GlcNAc(b1-3)Gal(b1-4)GlcNAc(b1-3)Gal(b1-4)GlcNAc(b1-3)Gal(b1-4)GlcNAc(b1-3)Gal(b1-4)GlcNAc(b1-2)[Gal(b1-4)GlcNAc(b1-3)Gal(b1-4)GlcNAc(b1-3)Gal(b1-4)GlcNAc(b1-3)Gal(b1-4)GlcNAc(b1-3)Gal(b1-4)GlcNAc(b1-6)]Man(a1-6)[Gal(b1-4)GlcNAc(b1-3)Gal(b1-4)GlcNAc(b1-3)Gal(b1-4)GlcNAc(b1-3)Gal(b1-4)GlcNAc(b1-3)Gal(b1-4)GlcNAc(b1-2)Man(a1-3)]Man(b1-4)GlcNAc(b1-4)[Fuc(a1-6)]GlcNAc
Procedure, shortened: as §1

[17] = biological target: Gal(b1-4)GlcNAc(b1-3)[Gal(b1-4)GlcNAc(b1-6)]Gal(b1-4)GlcNAc
Procedure, shortened: as §1

Gal3S(b1-4)GlcNAc6S = biological target: Gal3S(b1-4)GlcNAc6S
Procedure, shortened: as §1

Gal3S4S(b1-4)GlcNAc = biological target: Gal3S4S(b1-4)GlcNAc
Procedure, shortened: as §1

Gal3S6S(b1-4)GlcNAc = biological target: Gal3S6S(b1-4)GlcNAc
Procedure, shortened: as §1

[18] = biological target: GalNAc(b1-3)Gal(a1-6)Gal(b1-4)Glc
Procedure, shortened: as §1

GalNAc(b1-3)GalNAc = biological target: GalNAc(b1-3)GalNAc
Procedure, shortened: as §1

[19] = biological target: GlcNAc(b1-3)Gal(b1-4)GlcNAc(b1-3)[GlcNAc(b1-3)Gal(b1-4)GlcNAc(b1-3)]GalNAc
Procedure, shortened: as §1

[20] = biological target: Man(a1-2)Man(a1-3)[Man(a1-2)Man(a1-6)]Man(a1-6)[Man(a1-3)[Man(a1-6)]Man(a1-6)]Man(b1-4)GlcNAc(b1-4)GlcNAc
Procedure, shortened: as §1

[21] = biological target: Man(a1-2)Man(a1-3)[Man(a1-6)]Man(a1-6)[Man(a1-2)Man(a1-3)]Man(b1-4)GlcNAc(b1-4)GlcNAc
Procedure, shortened: as §1

[22] = biological target: Man(a1-2)Man(a1-6)[Man(a1-3)]Man(a1-6)[Man(a1-2)Man(a1-2)Man(a1-3)]Man(b1-4)GlcNAc(b1-4)GlcNAc
Procedure, shortened: as §1

Man(a1-3)[Man(a1-6)]Man = biological target: Man(a1-3)[Man(a1-6)]Man
Procedure, shortened: as §1

[23] = biological target: Man(a1-3)[Man(a1-6)]Man(a1-6)[Man(a1-2)Man(a1-3)]Man(b1-4)GlcNAc(b1-4)GlcNAc
Procedure, shortened: as §1

[24] = biological target: Man(a1-3)[Man(a1-6)]Man(a1-6)[Man(a1-3)]Man
Procedure, shortened: as §1

[25] = biological target: Man(a1-3)[Man(a1-6)]Man(a1-6)[Man(a1-3)]Man(b1-4)GlcNAc(b1-4)GlcNAc
Procedure, shortened: as §1

[26] = biological target: Man(a1-3)[Man(a1-6)]Man(b1-4)GlcNAc(b1-4)GlcNAc
Procedure, shortened: as §1

[27] = biological target: Man(a1-3)[Man(a1-6)]Man(b1-4)GlcNAc(b1-4)[Fuc(a1-6)]GlcNAc
Procedure, shortened: as §1

[28] = biological target: Neu5Ac(a2-3)Gal(b1-3)GalNAc(b1-4)[Neu5Ac(a2-8)Neu5Ac(a2-3)]Gal(b1-4)Glc
Procedure, shortened: as §1

[29] = biological target: Neu5Ac(a2-3)Gal(b1-4)GlcNAc(b1-3)Gal(b1-4)GlcNAc(b1-2)Man(a1-3)[Neu5Ac(a2-3)Gal(b1-4)GlcNAc(b1-3)Gal(b1-4)GlcNAc(b1-2)Man(a1-6)]Man(b1-4)GlcNAc(b1-4)GlcNAc
Procedure, shortened: as §1

[30] = biological target: Neu5Ac(a2-3)Gal(b1-4)GlcNAc(b1-3)Gal(b1-4)GlcNAc(b1-3)GalNAc
Procedure, shortened: as §1

[31] = biological target: Neu5Ac(a2-3)[GalNAc(b1-4)]Gal(b1-4)GlcNAc(b1-3)GalNAc
Procedure, shortened: as §1

[32] = biological target: Neu5Ac(a2-6)Gal(b1-4)GlcNAc(b1-2)Man(a1-3)Man(b1-4)GlcNAc(b1-4)GlcNAc
Procedure, shortened: as §1

[33] = biological target: Neu5Ac(a2-6)Gal(b1-4)GlcNAc(b1-2)Man(a1-3)[GlcNAc(b1-4)][Neu5Ac(a2-6)Gal(b1-4)GlcNAc(b1-2)Man(a1-6)]Man(b1-4)GlcNAc(b1-4)GlcNAc
Procedure, shortened: as §1

[34] = biological target: Neu5Ac(a2-6)Gal(b1-4)GlcNAc(b1-3)Gal(b1-4)GlcNAc(b1-3)Gal(b1-4)GlcNAc(b1-2)Man(a1-3)[Neu5Ac(a2-6)Gal(b1-4)GlcNAc(b1-3)Gal(b1-4)GlcNAc(b1-3)Gal(b1-4)GlcNAc(b1-2)Man(a1-6)]GalNAc
Procedure, shortened: as §1

[35] = biological target: Neu5Ac(a2-6)GalNAc(b1-4)GlcNAc6S
Procedure, shortened: as §1

[36] = biological target: Neu5Ac(a2-8)Neu5Ac(a2-3)Gal(b1-3)GalNAc(b1-4)[Neu5Ac(a2-3)]Gal(b1-4)Glc
Procedure, shortened: as §1

[37] = biological target: Neu5Ac(a2-8)Neu5Ac(a2-3)Gal(b1-4)GlcNAc
Procedure, shortened: as §1

[38] = biological target: Neu5Ac(a2-8)Neu5Ac(a2-8)Neu5Ac
Procedure, shortened: as §1

Neu5Ac(b1-6)GalNAc = biological target: Neu5Ac(b1-6)GalNAc
Procedure, shortened: as §1

[39] = biological target: Neu5Gc(a2-3)Gal(b1-3)[Fuc(a1-4)]GlcNAc
Procedure, shortened: as §1

[40] = biological target: Neu5Gc(a2-6)Gal(b1-4)GlcNAc
Procedure, shortened: as §1

B1: GNA (Galanthus nivalis), P30617 (protein)
chain: MAKASLLILAAIFLGVITPSCLSDNILYSGETLSTGEFLNYGSFVFIMQEDCNLVLYDVDKPIWATNTGGLSRSCFLSMQTDGNLVVYNPSNKPIWASNTGGQNGNYVCILQKDRNVVIYGTDRWATGTHTGLVGIPASPPSEKYPTAGKIKLVTAK
- glycan array binding signal (z-score) (Fuc(a1-2)Gal(b1-4)Glc6S): -0.048
- glycan array binding signal (z-score) [1]: -0.241
- glycan array binding signal (z-score) [2]: -0.171
- glycan array binding signal (z-score) [3]: -0.127
- glycan array binding signal (z-score) [4]: -0.127
- glycan array binding signal (z-score) [5]: 2.17
- glycan array binding signal (z-score) [6]: -0.182
- glycan array binding signal (z-score) [7]: -0.106
- glycan array binding signal (z-score) [8]: -0.195
- glycan array binding signal (z-score) [9]: -0.192
- glycan array binding signal (z-score) (Gal(b1-4)GlcNAc): -0.172
- glycan array binding signal (z-score) (Gal(b1-4)GlcNAc(b1-2)Man): -0.167
- glycan array binding signal (z-score) [10]: 3.11
- glycan array binding signal (z-score) [11]: 0.166
- glycan array binding signal (z-score) [12]: -0.076
- glycan array binding signal (z-score) [13]: -0.093
- glycan array binding signal (z-score) [14]: -0.163
- glycan array binding signal (z-score) [15]: -0.116
- glycan array binding signal (z-score) [16]: -0.018
- glycan array binding signal (z-score) [17]: -0.21
- glycan array binding signal (z-score) (Gal3S(b1-4)GlcNAc6S): 0.332
- glycan array binding signal (z-score) (Gal3S4S(b1-4)GlcNAc): -0.065
- glycan array binding signal (z-score) (Gal3S6S(b1-4)GlcNAc): -0.101
- glycan array binding signal (z-score) [18]: -0.142
- glycan array binding signal (z-score) (GalNAc(b1-3)GalNAc): -0.175
- glycan array binding signal (z-score) [19]: -0.172
- glycan array binding signal (z-score) [20]: 6.07
- glycan array binding signal (z-score) [21]: 2.23
- glycan array binding signal (z-score) [22]: 3.2
- glycan array binding signal (z-score) (Man(a1-3)[Man(a1-6)]Man): 4.73
- glycan array binding signal (z-score) [23]: 5.86
- glycan array binding signal (z-score) [24]: 3.04
- glycan array binding signal (z-score) [25]: 5.35
- glycan array binding signal (z-score) [26]: 9.48
- glycan array binding signal (z-score) [27]: 6.97
- glycan array binding signal (z-score) [28]: -0.155
- glycan array binding signal (z-score) [29]: 0.02
- glycan array binding signal (z-score) [30]: -0.172
- glycan array binding signal (z-score) [31]: -0.073
- glycan array binding signal (z-score) [32]: -0.17
- glycan array binding signal (z-score) [33]: -0.182
- glycan array binding signal (z-score) [34]: -0.029
- glycan array binding signal (z-score) [35]: -0.173
- glycan array binding signal (z-score) [36]: -0.169
- glycan array binding signal (z-score) [37]: -0.178
- glycan array binding signal (z-score) [38]: -0.155
- glycan array binding signal (z-score) (Neu5Ac(b1-6)GalNAc): -0.21
- glycan array binding signal (z-score) [39]: -0.154
- glycan array binding signal (z-score) [40]: -0.116
